Laboratory results reported in ChEMBL document CHEMBL1961873, “Compounds: GSK PKIS; Assays: Nanosyn kinase panel” (2012).

Columns and labels:
[1] = target: T1, Ephrin type-B receptor 2 (Homo sapiens) (UniProt P29323); details: at 1 µM
T1 sequence (whole entry): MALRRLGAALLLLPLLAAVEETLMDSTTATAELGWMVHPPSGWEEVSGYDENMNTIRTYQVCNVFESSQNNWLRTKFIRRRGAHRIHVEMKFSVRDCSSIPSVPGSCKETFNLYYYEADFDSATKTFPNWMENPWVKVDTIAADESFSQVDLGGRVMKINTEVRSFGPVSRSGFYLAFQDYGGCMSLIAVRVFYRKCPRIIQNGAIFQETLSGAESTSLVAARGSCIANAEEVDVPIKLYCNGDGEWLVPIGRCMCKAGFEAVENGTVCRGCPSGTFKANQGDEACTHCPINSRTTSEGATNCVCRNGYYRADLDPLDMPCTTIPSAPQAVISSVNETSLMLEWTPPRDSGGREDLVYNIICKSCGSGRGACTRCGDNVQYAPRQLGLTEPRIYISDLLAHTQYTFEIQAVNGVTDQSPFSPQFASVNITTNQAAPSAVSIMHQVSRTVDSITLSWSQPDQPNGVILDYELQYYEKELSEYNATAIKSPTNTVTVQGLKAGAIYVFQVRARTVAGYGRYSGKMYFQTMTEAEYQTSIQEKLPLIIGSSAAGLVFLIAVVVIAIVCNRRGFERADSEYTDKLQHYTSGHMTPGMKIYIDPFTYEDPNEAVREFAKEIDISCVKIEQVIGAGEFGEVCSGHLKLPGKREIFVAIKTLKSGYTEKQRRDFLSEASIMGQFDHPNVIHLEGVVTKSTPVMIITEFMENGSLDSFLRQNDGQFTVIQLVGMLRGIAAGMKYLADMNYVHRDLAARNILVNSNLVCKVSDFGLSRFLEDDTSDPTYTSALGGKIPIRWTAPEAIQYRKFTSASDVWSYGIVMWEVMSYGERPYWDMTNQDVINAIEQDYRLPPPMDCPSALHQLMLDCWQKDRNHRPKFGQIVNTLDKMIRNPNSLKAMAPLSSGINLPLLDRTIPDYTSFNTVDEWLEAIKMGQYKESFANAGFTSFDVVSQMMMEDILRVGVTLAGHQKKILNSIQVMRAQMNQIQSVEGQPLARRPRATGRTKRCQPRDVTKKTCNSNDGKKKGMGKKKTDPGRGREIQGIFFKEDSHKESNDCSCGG

[2] = target: T2, Ephrin type-B receptor 3 (Homo sapiens) (UniProt P54753); details: at 0.1 µM
T2 sequence (whole entry): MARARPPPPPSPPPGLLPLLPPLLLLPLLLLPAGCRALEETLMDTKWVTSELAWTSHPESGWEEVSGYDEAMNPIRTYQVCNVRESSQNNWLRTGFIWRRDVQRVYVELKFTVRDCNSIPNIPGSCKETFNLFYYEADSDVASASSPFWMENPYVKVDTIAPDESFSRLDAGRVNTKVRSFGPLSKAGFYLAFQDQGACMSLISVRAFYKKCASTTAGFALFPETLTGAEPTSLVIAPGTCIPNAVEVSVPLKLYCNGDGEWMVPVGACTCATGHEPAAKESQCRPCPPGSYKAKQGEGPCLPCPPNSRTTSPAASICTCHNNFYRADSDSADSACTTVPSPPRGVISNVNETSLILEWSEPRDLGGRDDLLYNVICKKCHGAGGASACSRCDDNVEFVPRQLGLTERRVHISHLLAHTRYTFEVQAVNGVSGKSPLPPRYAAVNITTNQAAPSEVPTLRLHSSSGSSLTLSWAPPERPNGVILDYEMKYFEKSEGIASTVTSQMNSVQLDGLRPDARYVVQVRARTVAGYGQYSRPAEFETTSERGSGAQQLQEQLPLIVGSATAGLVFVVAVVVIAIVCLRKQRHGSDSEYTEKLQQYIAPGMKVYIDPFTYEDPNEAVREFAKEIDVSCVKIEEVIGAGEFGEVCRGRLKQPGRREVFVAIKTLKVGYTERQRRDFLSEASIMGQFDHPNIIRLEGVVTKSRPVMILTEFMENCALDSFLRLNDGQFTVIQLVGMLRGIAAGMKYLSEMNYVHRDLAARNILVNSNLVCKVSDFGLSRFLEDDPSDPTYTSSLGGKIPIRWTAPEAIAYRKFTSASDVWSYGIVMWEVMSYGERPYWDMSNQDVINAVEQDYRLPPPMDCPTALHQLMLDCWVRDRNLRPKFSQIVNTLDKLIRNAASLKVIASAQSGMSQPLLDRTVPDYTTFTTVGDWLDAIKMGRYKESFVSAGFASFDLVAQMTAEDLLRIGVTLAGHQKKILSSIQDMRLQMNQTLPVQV

[3] = target: T2, Ephrin type-B receptor 3 (Homo sapiens); details: at 1 µM
[4] = target: T3, Ephrin type-B receptor 4 (Homo sapiens) (UniProt P54760); details: at 0.1 µM
T3 sequence (whole entry): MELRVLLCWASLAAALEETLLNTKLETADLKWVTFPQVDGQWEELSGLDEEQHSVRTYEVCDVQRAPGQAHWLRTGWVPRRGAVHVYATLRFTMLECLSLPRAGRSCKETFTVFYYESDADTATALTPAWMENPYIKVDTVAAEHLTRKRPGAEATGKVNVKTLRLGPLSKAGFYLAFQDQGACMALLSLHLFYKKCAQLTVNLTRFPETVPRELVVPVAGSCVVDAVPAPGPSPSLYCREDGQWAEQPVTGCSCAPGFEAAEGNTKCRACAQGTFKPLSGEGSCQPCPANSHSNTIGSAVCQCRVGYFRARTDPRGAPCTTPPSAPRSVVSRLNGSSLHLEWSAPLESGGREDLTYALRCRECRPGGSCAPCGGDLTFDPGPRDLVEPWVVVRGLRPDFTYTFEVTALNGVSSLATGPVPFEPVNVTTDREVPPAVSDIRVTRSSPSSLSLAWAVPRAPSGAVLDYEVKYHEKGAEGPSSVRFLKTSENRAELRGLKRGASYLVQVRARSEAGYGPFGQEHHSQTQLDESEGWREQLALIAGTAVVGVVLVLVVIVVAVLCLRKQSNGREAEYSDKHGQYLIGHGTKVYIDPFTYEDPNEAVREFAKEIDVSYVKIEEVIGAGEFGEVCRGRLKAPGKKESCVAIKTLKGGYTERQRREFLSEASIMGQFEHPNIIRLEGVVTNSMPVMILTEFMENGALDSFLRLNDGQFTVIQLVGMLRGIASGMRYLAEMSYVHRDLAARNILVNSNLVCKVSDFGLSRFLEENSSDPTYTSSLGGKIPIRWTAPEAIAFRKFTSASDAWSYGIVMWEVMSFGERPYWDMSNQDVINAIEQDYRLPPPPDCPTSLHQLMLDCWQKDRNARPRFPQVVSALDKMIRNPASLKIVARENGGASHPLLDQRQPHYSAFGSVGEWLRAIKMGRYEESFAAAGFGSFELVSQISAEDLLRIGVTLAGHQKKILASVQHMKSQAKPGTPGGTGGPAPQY

[5] = target: T3, Ephrin type-B receptor 4 (Homo sapiens); details: at 1 µM
[6] = target: Receptor tyrosine-protein kinase erbB-2 (Homo sapiens) (UniProt P04626); details: at 0.1 µM
[7] = target: Receptor tyrosine-protein kinase erbB-2 (Homo sapiens) (UniProt P04626); details: at 1 µM
[8] = target: Receptor tyrosine-protein kinase erbB-4 (Homo sapiens) (UniProt Q15303); details: at 0.1 µM
[9] = target: Receptor tyrosine-protein kinase erbB-4 (Homo sapiens) (UniProt Q15303); details: at 1 µM
[10] = target: Tyrosine-protein kinase Fer (Homo sapiens) (UniProt P16591); details: at 0.1 µM
[11] = target: Tyrosine-protein kinase Fer (Homo sapiens) (UniProt P16591); details: at 1 µM
[12] = target: Tyrosine-protein kinase Fes/Fps (Homo sapiens) (UniProt P07332); details: at 0.1 µM
[13] = target: Tyrosine-protein kinase Fes/Fps (Homo sapiens) (UniProt P07332); details: at 1 µM
[14] = target: Fibroblast growth factor receptor 1 (Homo sapiens) (UniProt P11362); details: at 0.1 µM
[15] = target: Fibroblast growth factor receptor 1 (Homo sapiens) (UniProt P11362); details: at 1 µM
[16] = target: Fibroblast growth factor receptor 2 (Homo sapiens) (UniProt P21802); details: at 0.1 µM
[17] = target: Fibroblast growth factor receptor 2 (Homo sapiens) (UniProt P21802); details: at 1 µM
[18] = target: Fibroblast growth factor receptor 3 (Homo sapiens) (UniProt P22607); details: at 0.1 µM
[19] = target: Fibroblast growth factor receptor 3 (Homo sapiens) (UniProt P22607); details: at 1 µM
[20] = target: Fibroblast growth factor receptor 4 (Homo sapiens) (UniProt P22455); details: at 0.1 µM;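 note: values are mean percent inhibition of FGFR4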

Fibroblast growth factor receptor 3 (Homo sapiens), sequence (P22607 23-806 limits assumed): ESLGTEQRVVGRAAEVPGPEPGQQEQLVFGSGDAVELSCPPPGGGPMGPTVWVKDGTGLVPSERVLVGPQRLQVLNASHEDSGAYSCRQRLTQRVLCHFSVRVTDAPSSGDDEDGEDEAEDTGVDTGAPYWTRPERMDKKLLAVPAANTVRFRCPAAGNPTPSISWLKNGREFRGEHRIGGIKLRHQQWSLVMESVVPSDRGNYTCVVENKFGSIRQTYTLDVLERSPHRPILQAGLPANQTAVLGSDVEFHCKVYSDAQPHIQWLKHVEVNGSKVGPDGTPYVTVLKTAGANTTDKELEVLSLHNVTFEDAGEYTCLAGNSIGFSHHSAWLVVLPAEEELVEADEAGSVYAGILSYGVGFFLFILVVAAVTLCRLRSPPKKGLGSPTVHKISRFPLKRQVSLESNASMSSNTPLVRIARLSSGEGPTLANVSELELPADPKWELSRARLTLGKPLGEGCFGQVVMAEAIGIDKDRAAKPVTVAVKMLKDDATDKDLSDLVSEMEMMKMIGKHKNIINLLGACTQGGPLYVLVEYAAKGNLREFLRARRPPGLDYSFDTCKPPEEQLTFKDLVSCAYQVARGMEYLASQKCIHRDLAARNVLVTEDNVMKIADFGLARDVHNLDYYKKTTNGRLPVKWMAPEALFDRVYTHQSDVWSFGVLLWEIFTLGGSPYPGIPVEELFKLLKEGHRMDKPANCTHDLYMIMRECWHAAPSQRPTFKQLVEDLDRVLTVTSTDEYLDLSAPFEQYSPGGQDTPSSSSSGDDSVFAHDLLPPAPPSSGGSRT
Fibroblast growth factor receptor 1 (Homo sapiens), sequence (P11362 22-822 limits assumed): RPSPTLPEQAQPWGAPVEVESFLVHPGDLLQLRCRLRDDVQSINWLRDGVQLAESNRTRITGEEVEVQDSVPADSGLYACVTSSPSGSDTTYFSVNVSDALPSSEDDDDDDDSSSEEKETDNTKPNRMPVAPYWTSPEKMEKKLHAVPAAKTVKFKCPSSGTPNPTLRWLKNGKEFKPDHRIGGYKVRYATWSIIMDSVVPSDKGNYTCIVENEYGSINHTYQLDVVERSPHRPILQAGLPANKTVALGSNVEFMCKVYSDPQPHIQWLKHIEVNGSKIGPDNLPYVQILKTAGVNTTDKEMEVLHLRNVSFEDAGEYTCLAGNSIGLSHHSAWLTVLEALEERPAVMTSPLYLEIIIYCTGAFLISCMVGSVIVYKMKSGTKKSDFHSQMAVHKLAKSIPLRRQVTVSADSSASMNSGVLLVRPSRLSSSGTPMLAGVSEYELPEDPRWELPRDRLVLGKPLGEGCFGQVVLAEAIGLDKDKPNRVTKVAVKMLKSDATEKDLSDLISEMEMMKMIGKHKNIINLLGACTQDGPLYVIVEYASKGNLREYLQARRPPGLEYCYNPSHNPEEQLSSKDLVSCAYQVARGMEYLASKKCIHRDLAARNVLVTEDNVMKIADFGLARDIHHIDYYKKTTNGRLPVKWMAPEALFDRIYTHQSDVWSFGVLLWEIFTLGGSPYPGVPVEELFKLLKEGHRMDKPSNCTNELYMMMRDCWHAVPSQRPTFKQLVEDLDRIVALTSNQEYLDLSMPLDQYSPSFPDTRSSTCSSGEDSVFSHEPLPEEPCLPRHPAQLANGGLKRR
Receptor tyrosine-protein kinase erbB-2 (Homo sapiens), sequence (P04626 whole entry): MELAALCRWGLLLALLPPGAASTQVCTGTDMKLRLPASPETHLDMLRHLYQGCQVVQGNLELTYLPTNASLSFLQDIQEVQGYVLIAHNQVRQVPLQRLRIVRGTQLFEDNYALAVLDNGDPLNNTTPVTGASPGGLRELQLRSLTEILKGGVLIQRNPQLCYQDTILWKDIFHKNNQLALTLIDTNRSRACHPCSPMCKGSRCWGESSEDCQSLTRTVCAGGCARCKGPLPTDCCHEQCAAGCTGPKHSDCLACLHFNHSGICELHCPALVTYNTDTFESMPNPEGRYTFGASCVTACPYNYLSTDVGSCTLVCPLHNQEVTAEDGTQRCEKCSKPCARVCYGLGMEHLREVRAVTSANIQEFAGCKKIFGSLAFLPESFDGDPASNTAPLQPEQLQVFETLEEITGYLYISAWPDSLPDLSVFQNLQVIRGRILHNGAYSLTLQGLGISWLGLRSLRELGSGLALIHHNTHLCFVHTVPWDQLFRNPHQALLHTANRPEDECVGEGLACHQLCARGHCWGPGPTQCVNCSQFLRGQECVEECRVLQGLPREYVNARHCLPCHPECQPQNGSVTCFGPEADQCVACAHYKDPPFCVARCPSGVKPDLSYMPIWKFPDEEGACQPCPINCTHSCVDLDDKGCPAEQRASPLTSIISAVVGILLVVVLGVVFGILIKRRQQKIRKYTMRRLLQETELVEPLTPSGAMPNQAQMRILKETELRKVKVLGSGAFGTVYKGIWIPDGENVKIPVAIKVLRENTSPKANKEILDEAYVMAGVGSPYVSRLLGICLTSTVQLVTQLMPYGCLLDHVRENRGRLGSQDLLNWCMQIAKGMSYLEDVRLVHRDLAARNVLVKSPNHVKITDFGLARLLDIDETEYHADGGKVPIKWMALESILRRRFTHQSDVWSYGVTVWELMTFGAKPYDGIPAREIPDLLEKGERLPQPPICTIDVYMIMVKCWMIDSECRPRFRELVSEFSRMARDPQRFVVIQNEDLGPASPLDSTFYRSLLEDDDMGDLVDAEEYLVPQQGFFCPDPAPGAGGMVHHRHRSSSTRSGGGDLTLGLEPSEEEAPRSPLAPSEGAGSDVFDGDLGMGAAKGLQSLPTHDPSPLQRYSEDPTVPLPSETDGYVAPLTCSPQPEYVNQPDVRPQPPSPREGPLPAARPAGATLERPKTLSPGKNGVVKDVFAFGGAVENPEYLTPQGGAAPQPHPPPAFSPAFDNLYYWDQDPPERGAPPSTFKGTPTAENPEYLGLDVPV
Tyrosine-protein kinase Fer (Homo sapiens), sequence (P16591 whole entry, looked up): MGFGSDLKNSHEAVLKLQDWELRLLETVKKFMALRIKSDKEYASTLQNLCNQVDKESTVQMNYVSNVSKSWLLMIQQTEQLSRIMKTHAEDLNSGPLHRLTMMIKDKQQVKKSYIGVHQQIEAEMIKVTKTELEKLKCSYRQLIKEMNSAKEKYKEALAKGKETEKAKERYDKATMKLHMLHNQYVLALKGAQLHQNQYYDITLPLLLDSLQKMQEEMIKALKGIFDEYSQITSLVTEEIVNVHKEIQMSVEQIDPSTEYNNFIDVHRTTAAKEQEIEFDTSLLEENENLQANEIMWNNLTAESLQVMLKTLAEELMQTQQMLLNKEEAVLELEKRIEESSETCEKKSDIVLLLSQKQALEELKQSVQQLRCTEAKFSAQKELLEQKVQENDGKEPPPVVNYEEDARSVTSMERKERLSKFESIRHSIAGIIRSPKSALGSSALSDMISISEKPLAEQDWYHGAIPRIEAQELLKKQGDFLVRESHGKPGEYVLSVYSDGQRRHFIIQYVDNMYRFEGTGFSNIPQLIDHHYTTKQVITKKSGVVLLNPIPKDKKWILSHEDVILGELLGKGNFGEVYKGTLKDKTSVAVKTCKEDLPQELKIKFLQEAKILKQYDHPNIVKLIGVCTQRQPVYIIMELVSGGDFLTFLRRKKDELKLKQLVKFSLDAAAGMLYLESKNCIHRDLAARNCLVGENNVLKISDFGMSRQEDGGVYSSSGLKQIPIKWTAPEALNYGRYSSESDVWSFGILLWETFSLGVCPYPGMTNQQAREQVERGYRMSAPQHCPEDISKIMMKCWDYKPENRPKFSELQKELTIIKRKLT
Fibroblast growth factor receptor 2 (Homo sapiens), sequence (P21802 22-821 limits assumed): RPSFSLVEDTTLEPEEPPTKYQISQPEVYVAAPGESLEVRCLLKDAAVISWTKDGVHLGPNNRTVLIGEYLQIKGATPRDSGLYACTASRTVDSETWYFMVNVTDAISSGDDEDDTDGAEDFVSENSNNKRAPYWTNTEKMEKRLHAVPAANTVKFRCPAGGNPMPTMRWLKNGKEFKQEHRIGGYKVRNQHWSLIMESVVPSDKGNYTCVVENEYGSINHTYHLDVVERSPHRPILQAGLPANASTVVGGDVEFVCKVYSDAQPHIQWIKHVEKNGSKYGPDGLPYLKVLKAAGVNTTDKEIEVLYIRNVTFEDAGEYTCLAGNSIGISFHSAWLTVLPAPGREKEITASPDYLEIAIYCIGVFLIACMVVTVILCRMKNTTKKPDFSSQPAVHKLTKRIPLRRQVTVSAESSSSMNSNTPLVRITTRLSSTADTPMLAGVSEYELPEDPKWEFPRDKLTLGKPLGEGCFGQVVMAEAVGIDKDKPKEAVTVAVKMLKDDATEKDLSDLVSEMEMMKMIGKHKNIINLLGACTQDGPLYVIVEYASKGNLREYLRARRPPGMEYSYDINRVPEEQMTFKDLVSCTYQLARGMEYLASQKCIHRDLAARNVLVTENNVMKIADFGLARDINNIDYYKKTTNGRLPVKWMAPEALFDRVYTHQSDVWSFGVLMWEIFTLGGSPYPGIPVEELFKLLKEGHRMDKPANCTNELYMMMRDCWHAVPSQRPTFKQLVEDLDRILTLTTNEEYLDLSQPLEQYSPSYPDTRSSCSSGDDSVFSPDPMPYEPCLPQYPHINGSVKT

| Structure (SMILES) | inhibition [1] [%] | inhibition [2] [%] | inhibition [3] [%] | inhibition [4] [%] | inhibition [5] [%] | inhibition [6] [%] | inhibition [7] [%] | inhibition [8] [%] | inhibition [9] [%] | inhibition [10] [%] | inhibition [11] [%] | inhibition [12] [%] | inhibition [13] [%] | inhibition [14] [%] | inhibition [15] [%] | inhibition [16] [%] | inhibition [17] [%] | inhibition [18] [%] | inhibition [19] [%] | inhibition [20] [%] |
| --- | --- | --- | --- | --- | --- | --- | --- | --- | --- | --- | --- | --- | --- | --- | --- | --- | --- | --- | --- | --- |
| COc1ccc2ncn(-c3cc(O[C@H](C)c4ccccc4Cl)c(C(N)=O)s3)c2c1 | 12 | 0.01 | 0.43 | -2.13 | -1.28 | 2.78 | 2.8 | 1.62 | 4.43 | 2.82 | 3.7 | 2.74 | 1.59 | -0.72 | 4.65 | -0.16 | 5.18 | 1.57 | 4.59 | -1.86 |
| Fc1ccc(-c2ncn(C3CCNCC3)c2-c2ccnc(Oc3ccc(F)c(F)c3)n2)cc1 | 8.76 | -0.46 | 1.58 | -4.11 | 0.57 | 3.82 | 3.63 | 1.82 | 5.03 | 1.43 | 3.96 | 2.73 | 2.2 | -3.39 | 0.21 | 0.37 | 2.12 | 0.74 | 2.67 | -2.57 |
| CNC(=O)c1cncc(/C=C/c2c(C)cccc2C)c1 | 65.9 | -1 | 2.29 | 7.98 | 45.7 | -0.21 | 1.84 | -1.45 | 2.45 | 1.13 | 3.37 | -0.51 | -0.68 | -3.96 | -3.96 | -3.46 | -2.09 | -2.67 | -3.86 | -4.63 |
| NC(=O)Cc1ccccc1Oc1nccc(-c2c(-c3ccc(F)cc3)ncn2C2CCNCC2)n1 | 6.53 | 3.13 | 4.05 | 0.65 | 2.09 | 2.21 | -1.85 | 12.1 | 17.1 | 6.39 | 4.36 | 1.68 | 2.12 | 5.6 | 3.15 | 1.69 | 5.26 | 3.66 | 3.8 | 0.37 |
| CCS(=O)(=O)c1ccc(OC)c(Nc2ncc(-c3ccccc3Cl)o2)c1 | 8.86 | 4.07 | 3.23 | 1.77 | 1.22 | -1.67 | 1.42 | 4.14 | 4.95 | -0.76 | 2.34 | 0.35 | 0.33 | 2.09 | 7.29 | 6.83 | 33 | 6.65 | 32.4 | 3.96 |
| COc1ccc(-c2ccc3c(NC(=O)C4CC4)n[nH]c3n2)cc1 | 5.25 | 3.22 | 2.79 | 1.54 | -0.15 | 2.9 | 3.27 | 4.2 | 3.94 | 2 | 3.63 | 0.69 | 0.62 | -1.21 | 0.21 | 0.09 | 0.42 | 1.8 | 0.95 | -0.34 |
| NC(=O)c1cc(-c2ccncc2)cc(-c2ccccc2)c1N | 57.7 | 7.22 | 21.1 | 7.68 | 36 | 4.68 | 8.53 | 21.7 | 33.8 | 6.01 | 4.57 | 3.8 | 3.92 | 8.68 | 6.54 | 5.47 | 8.42 | 7.6 | 6.17 | 0.6 |
| COc1cc(Nc2ncc3c(C)nc(-c4cccc(Oc5ccccc5)c4)n3n2)cc(OC)c1OC | 8.52 | 4.24 | 1.21 | 2.59 | 2.97 | 1.99 | -3.48 | 7.04 | 8.43 | 3.91 | 7.1 | 2.66 | 3.2 | 2.41 | -0.38 | 0.66 | 5.14 | 3.25 | 3.03 | 1.38 |
| O=C1Nc2ccccc2/C1=C/Nc1ccc(-n2cncn2)cc1 | 8.52 | 4.57 | 2.77 | 2.19 | 2.59 | 3.17 | 9.83 | 9.69 | 12.5 | 3.94 | 11.2 | 2.67 | 2.63 | 2.75 | 9.98 | 5.38 | 24.9 | 7.96 | 22 | – |
| O=C1Nc2ccc(I)cc2C1=Cc1cc(Br)c(O)c(Br)c1 | 6.84 | 0.93 | 5.23 | 5.1 | 4.33 | 3.38 | 2.46 | 5.63 | 10.5 | -1.96 | 4.37 | 3.93 | 4.1 | 5.92 | 2.51 | 8.24 | 7.14 | 6.43 | 5.73 | 5.1 |
| NC(=O)c1cc(-c2ccc(F)cc2)cc(-c2ccncc2)c1N | 8.83 | 5.88 | 5.99 | 3.64 | 3.21 | 4.35 | 4.97 | 7.7 | 11.7 | 1.98 | 1.93 | 3.18 | 3.59 | 5.1 | 3.07 | 1.81 | 4.41 | 4.84 | 2.54 | -4.89 |
| CS(=O)(=O)CCNCc1ccc(-c2ccc3ncnc(Nc4ccc(OCc5ccccc5)c(Br)c4)c3c2)o1 | 6.61 | -1.4 | -0.23 | -1.9 | -0.22 | 10.8 | 73.5 | 42.6 | 79.8 | 2.74 | 4.54 | 2.7 | 1.88 | -3.67 | 4.36 | 1.07 | 4.45 | 0.3 | 1.62 | -4.71 |
